# According to ChEMBL document CHEMBL3988442, “University of Dundee, Small-Polar-MMV Screening Library” (2021):
# Hit rate of the full screen: of about 48,000 compounds, about 13,000 (27%) showed an effect of 50% or more. The list shows a part of the results.
# System: Wolbachia pipientis
# Test: Anti-Wolbachia Cell-Based Screen
# Type: functional
# Parameters: scale not given: in the data most compounds retested in dose-response had high values
# Conditions: 5 µM
row,Structure (SMILES),Percent Effect
1,O=C(c1cccn1Cc1cccs1)N1CCC(C(=O)N2CCCC2)CC1,86.86%
2,NC(=O)N1CCCN(C(=O)Nc2cc(-n3cccc3)ccc2F)CC1,-14.58%
3,Cn1cc(Cl)cc1C(=O)N1CCC2(CCCN(CC3CC3)C2=O)C1 (stereo not given),-20.81%
4,Cc1cnc2c(S(=O)(=O)NCC3CCS(=O)(=O)C3)cccc2c1 (stereo not given),-2.686%
5,CC(C)C1CN(C(=O)c2cccs2)CCS1 (stereo not given),-18.38%
6,Cc1cccc(CN2CCC(NCC3CNc4cc(C)nn4C3)CC2)c1 (stereo not given),17.46%
7,Nc1cc(C(=O)NCC2CCN(CCc3ccccc3)C2)ccn1 (stereo not given),-3.918%
8,Cc1cc(CNCC2(O)CCOCC2)ccc1F,-13.16%
9,Cn1ccnc1C(=O)N[C@@H]1CN(Cc2ccc(F)cc2)[C@@H]2CCCO[C@@H]21.O=C(O)C(F)(F)F,106%
10,Cn1nc(CNC(=O)CN2C(=O)CCC2=O)cc1C1CC1,-2.201%
11,CCCn1cc(-c2cc(C(=O)N(C)C)c3ccc(C)cc3n2)cn1,103.4%
12,COc1ccc(Cl)cc1CC(=O)NS(=O)(=O)c1ccc(C(N)=O)cc1,102.7%
13,CN(CC(=O)N(C)C(c1cccnc1)c1ccc(F)c(F)c1)C1CC1 (stereo not given),12%
14,COc1cc(C(=O)NCc2ccc3c(c2)CCCN3C)cc(OC)c1Br,103.6%
15,CCCNC(=O)c1cc(OC)c(OC)cc1N(C)S(C)(=O)=O,-23.04%
16,CN(C)C(=O)N1CC[C@@H](c2ccc3ccccc3c2)[C@H](O)C1,2.148%
17,c1csc(SCC2CN=C(N3CCOCC3)S2)c1 (stereo not given),-10.18%
18,CC(=O)c1ccc(CN2C[C@@H](CN3CCC(O)CC3)[C@@H](CO)C2)cc1,-12.65%
19,Cc1ccc(-c2c(C(=O)NC3CCN(C)CC3)csc2C)cc1,4.532%
20,CN(C)C(=O)N1Cc2ncn(C)c2C(COCC2CCOCC2)C1.O=C(O)C(F)(F)F (stereo not given),-8.2%
21,COc1ncccc1C(=O)N1CCCC1c1c(C)nn(C)c1Cl (stereo not given),89.91%
22,Fc1cnc(N2CCCn3c(nnc3Cn3cccn3)C2)nc1,-21.77%
23,Cc1nc(C2CCCC2)sc1C(N)=O,-5.82%
24,CN1CCN(Cc2nc3c(s2)CCCC3)[C@H]2CS(=O)(=O)C[C@H]21,-12.07%
25,Cc1ncc(C(=O)N2CCCC(n3cccn3)C2)s1 (stereo not given),111.9%
26,O=C1NCCN(Cc2cccnc2)C1CC(=O)N1CCc2n[nH]cc2C1 (stereo not given),-19.58%
27,Cc1cc(C(F)(F)F)nc(CNC(=O)CCC2CCCCN2C)n1 (stereo not given),-1.594%
28,CCC(CO)N(Cc1cccs1)C(=O)Cc1ccc(O)cc1 (stereo not given),12.13%
29,CC(C)(C)CNC1(Cc2cc(C(C)(C)O)on2)COC1,-22.48%
30,CS(=O)(=O)c1ccccc1N[C@@H]1c2ccccc2C[C@@H]1O,-8.17%
